This is an account of results in PubChem BioAssay (NCATS).

Unmarked numbers belong to inactive results. Records with an inconclusive call do not appear. Activity calls are given as the source filed them. Unless noted, calls follow the shape of the dose curve; as a rule, active = well fitted curve in the direction sought with a large enough effect; inconclusive = small, poorly fitted or top-dose-only effect, or another doubt; inactive = no such curve, though single readings can be large; an effect the other way counts as inactive or inconclusive.

Experiment [1] is described as follows: Cell Viability - BJ (AID 421; calls by dose curve;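 also: potency is read from the fitted curve at half-maximal effect; cells exposed to compound for 40 hours at 37 °C before readout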). To be noted: BJ fibroblast viability, qHTS. A digest of the protocol:
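Cytotoxicity in human BJ foreskin fibroblasts is scored as loss of cellular ATP after a 40-hour exposure, measured by luciferase luminescence. Controls are DMSO and 100 uM tamoxifen.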
For orientation: qHTS replaces the single test concentration by a dilution series.

A short description of experiment [2]: Cell Viability - Jurkat (AID 426;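 active = dose-dependent loss of cell ATP signal giving a full or clear fitted curve, ranked by lower potency value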; also: potency is read from the fitted curve at half-maximal effect). To be noted: qHTS. A digest of the protocol:
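Jurkat (Clone E6-1) cells, 5000/well in complete medium, exposed to compounds for 40 hr at 37C; intracellular ATP measured by CellTiter-Glo luminescence after 20 min at room temperature. AC50 from Hill fits.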

Experiment [3] can be described thus: Cell Viability - Hek293 (AID 427;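 active = compounds whose dose-response curve shows a full or clear partial loss of cell viability, called from curve shape rather than a numeric limit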;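 also: potency is read from the fitted curve at half-maximal effect; cells exposed to compound for 40 hours at 37 °C before reading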). To be noted: qHTS. Put shortly: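 qHTS, human embryonic kidney (adenovirus-transformed) cells; 40 hr cpd, 37 °C; CellTiter-Glo ATP luminescence. Norm: DMSO = 0, 100 uM tamoxifen = 100% inhibition. Hill-fit AC50.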
Experiment [4] can be described thus: Cell Viability - HepG2 (AID 433; calls by dose curve;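 also: potency is read from the fitted curve at half-maximal effect; potency for ATP loss meaning cytotoxicity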). To be noted: qHTS. A digest of the protocol: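 Cytotoxicity is scored as loss of intracellular ATP in HepG2 cells exposed to compounds for 40 h. Concentration-response curves, normalized to DMSO and 100 uM tamoxifen, give AC50 values.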
The nature of experiment [5]: Cell Viability - MRC5 (AID 434; calls by dose curve;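 also: potency is read from the fitted curve at half-maximal effect; potency reflects cytotoxicity seen as loss of intracellular ATP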). To be noted: MRC5 lung fibroblast viability, qHTS. A digest of the protocol: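 MRC5 normal human lung fibroblasts, 1500 cells/well, exposed to compound for 40 hr at 37 C. Cellular ATP was read by CellTiter-Glo luminescence; data normalized to DMSO and 100 uM tamoxifen, with AC50 from Hill fits.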
Experiment [6] can be described thus: Cell Viability - SK-N-SH (AID 435; calls by dose curve;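 also: potency is read from the fitted curve at half-maximal effect; compound exposure lasted 40 h at 37 °C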). To be noted: SK-N-SH neuroblastoma cell viability qHTS. A digest of the protocol:
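Cells seeded at 1500 per well and incubated 5 hr at 37 °C. Compound added, then 40 hr at 37 °C. CellTiter-Glo added, 20 min at room temperature, luminescence read.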

The nature of experiment [7]: Cell Viability - N2a (AID 540).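 Also: plate controls were DMSO alone for no effect and tamoxifen control for full effect; nearly all actives have a fitted effect of over 45% in size.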 The settings on record: N2a mouse neuroblastoma cell viability; series mostly up to 92.2 µM. A digest of the protocol:
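Mouse neuroblastoma N2a cells, 1500/well, exposed to compounds 40 h at 37 °C in complete medium. Viability measured as cellular ATP by CellTiter-Glo luminescence; AC50 from Hill fits of concentration-response.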

Experiment [8] is described as follows: Cell Viability - SH-SY5Y (AID 544). Also: nearly all actives have a fitted effect of over 55% in size. To be noted: SH-SY5Y neuroblastoma cell viability; at 92.2 µM (top of the series). Put shortly: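 SH-SY5Y human neuroblastoma cells (1500/well) incubated 5 h, then compound-treated 40 h at 37 °C in complete medium. Viability read as intracellular ATP by CellTiter-Glo luminescence after 20 min; AC50 from Hill-equation fits of qHTS concentration-response.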

Experiment [9] can be described thus: Cell Viability - Renal Proximal Tubule (AID 545). Also: nearly all actives have a fitted effect of over 40% in size. To be noted: renal proximal tubule cells viability, primary cells of rat origin; series mostly up to 91.7 µM. Put shortly: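 Cytotoxicity is scored as a concentration-dependent drop in cellular ATP in primary rat renal proximal tubule cells exposed for 40 hr. AC50 derives from Hill modelling.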
Experiment [10] can be described thus: Cell Viability - Mesenchymal (AID 546).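 Also: cells exposed to compound for 40 hours before reading.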 To be noted: mesenchymal cells viability, qHTS; series mostly up to 91.7 µM. A digest of the protocol:
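Human kidney mesenchymal cells from normal renal glomeruli, 1000 cells/well, rested 5 hr at 37 °C, then treated 40 hr at 37 °C in complete medium. Cellular ATP read by CellTiter-Glo luminescence; AC50 from Hill-equation fits.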

Experiment [11] in a line: Cellular Toxicity (caspase-3) HepG2 (AID 654).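 Also: cells exposed to compound for 16 hours before reading; 0% = DMSO alone and 100% = caspase signal from 100 µM tamoxifen.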 The settings on record: HepG2 caspase-3 activation, luminescence, 0% = DMSO only, 100% = tamoxifen; series mostly up to 92.2 µM. A digest of the protocol:
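HepG2 cells (1500/well) were treated 16 h at 37 °C in complete medium, then caspase 3/7 activity was read by Caspase-Glo luminescence. Data were normalized to DMSO and 100 uM tamoxifen; AC50 came from Hill-equation fits of qHTS concentration-response.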

Experiment [12] is described as follows: Cellular Toxicity (caspase-3) Jurkat (AID 655).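 Also: cells exposed to compound for 16 h at 37 °C before reading.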 To be noted: Jurkat caspase-3 activation, luminescence, DMSO = 0%, tamoxifen = 100%; series mostly up to 92.2 µM. A digest of the protocol: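 Caspase 3/7 activation is scored as increased luminescence in Jurkat cells cultured with compound for 16 hours in complete medium. AC50 values come from Hill fits of qHTS concentration-response data normalized to DMSO and 100 uM tamoxifen controls.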

The nature of experiment [13]: Cellular Toxicity (caspase-3) HUV-EC-C (AID 656). The settings on record: HUV-EC-C cells, caspase-3 activation (apoptosis), vehicle = 0, 100 µM tamoxifen = 100%; series mostly up to 92.2 µM. Put shortly: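 Read-out: luminescence proportional to caspase 3/7 activity, measured 20 min after adding Caspase-Glo 3/7 reagent. Cells (HUV-EC-C) had received compound for 16 hr at 37°C. Increases relative to DMSO and 100 uM tamoxifen gave concentration-response AC50 values.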

A short description of experiment [14]: Cellular Toxicity (caspase-3) SHSY5Y (AID 657). The settings on record: SH-SY5Y caspase-3 activation, DMSO zero, 10 µM staurosporine = 100%; series mostly up to 91.7 µM. A digest of the protocol: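 Cells plated and incubated 5 h at 37 °C, dosed over a concentration range, incubated 16 h, then given Caspase-Glo 3/7 reagent for 1 h at room temperature before luminescence reading. Staurosporine (10 uM) defined full stimulation.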

Experiment [15] is described as follows: Cellular Toxicity (caspase-3) BJ (AID 658). The settings on record: BJ fibroblasts, luminescence, normalized: DMSO 0%, staurosporine 100%; series mostly up to 91.7 µM. A digest of the protocol:
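BJ human foreskin fibroblasts, 1000 cells/well, treated 16 hours at 37 °C in complete medium; caspase 3/7 activity by Caspase-Glo luminescence after 1 hr at room temperature. Normalized to DMSO and 10 uM staurosporine; AC50 from Hill fits.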

Experiment [16] in a line: Cellular Toxicity (caspase-3) MRC-5 (AID 659). The settings on record: MRC-5 cells, luminescence, normalized: DMSO 0%, 10 µM staurosporine 100%; series mostly up to 91.7 µM. A digest of the protocol:
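MRC-5 human normal lung fibroblasts, 1500 cells/well, treated 16 h at 37 °C in complete medium. Caspase 3/7 measured by Caspase-Glo luminescence after 1 h at room temperature. Normalized to DMSO and 10 uM staurosporine; AC50 from Hill fit.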

Experiment [17] can be described thus: Cellular Toxicity (caspase-3) Mesangial (AID 660). The settings on record: mesangial cells, normalized: DMSO 0%, 100 µM tamoxifen 100%; series mostly up to 91.7 µM. A digest of the protocol: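 Human renal glomerular mesangial cells, 1000/well, 5 h at 37 C before 16 h compound treatment. Caspase-Glo 3/7 luminescence after 20 min; normalized to DMSO and 100 uM tamoxifen, AC50 from Hill fit.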

A short description of experiment [18]: Cellular Toxicity (caspase-3) SK-N-SH (AID 661). The settings on record: SK-N-SH caspase-3 activation, qHTS, DMSO as zero, staurosporine as full; series mostly up to 91.7 µM. Put shortly: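 Human SK-N-SH neuroblastoma cells, 1500/well, were exposed to compounds for 16 hours at 37 °C. Caspase-Glo 3/7 luminescence was normalized to DMSO (basal) and 10 uM staurosporine (100%), and AC50 came from a Hill fit.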

A short description of experiment [19]: Cellular Toxicity (caspase-3) H-4-II-E (AID 663).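 Also: cells exposed to compound for 16 hr before readout.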 To be noted: H-4-II-E rat hepatoma, scaled: DMSO 0%, 100 µM tamoxifen 100%; series mostly up to 92.2 µM. Put shortly:
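Rat hepatoma H-4-II-E cells (1500/well) plated 5 hr, then exposed to compound titrations for 16 hr at 37 °C. Caspase-Glo 3/7 luminescence read after 20 min at RT; data normalized to DMSO and 100 uM tamoxifen, AC50 from Hill fits.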

A short description of experiment [20]: Cellular Toxicity (caspase-3) Hek293 (AID 664).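 Also: cells exposed to compound for 16 h at 37 °C before readout.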 To be noted: HEK293 caspase-3 activation, DMSO = 0%, 100 µM tamoxifen = 100%; series mostly up to 92.2 µM. Put shortly:
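HEK293 cells in complete medium treated 16 h at 37 °C, then Caspase-Glo 3/7 luminescence read after 20 min at room temperature. Normalized to DMSO and 100 uM tamoxifen; AC50 from Hill fit of concentration-response.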

Consider `CO[C@H]1/C=C/O[C@@]2(C)Oc3c(C)c(O)c4c(O)c(c(/C=N/N5CCN(C)CC5)c(O)c4c3C2=O)NC(=O)/C(C)=C\C=C\[C@H](C)[C@H](O)[C@@H](C)[C@@H](O)[C@@H](C)[C@H](OC(C)=O)[C@@H]1C`, for which the Potency in experiment [1], in experiment [2], in [3], in experiment [4], in experiment [5] and in experiment [6] was above 92 µM throughout. In addition, the molecule was called inactive in experiment [7], in experiment [9], in experiment [10], in [11], in experiment [12] and in experiment [13]. In addition, the molecule was called inactive in experiment [14], in experiment [15], in [16], in [17], in experiment [18] and in [19]. Moreover, the call in experiment [20] was inactive. Also, the viability change, negative = cytotoxic in [8] was -92.1% (active).
